Experimental findings from PubChem BioAssay (NCATS) are described below.

Several values for one entry are separate records, joined by “and”; a condition that tells them apart may be missing. Identical values can stand only once. Records with an inconclusive call do not appear. Activity calls are given as the source filed them. Unless noted, calls come from the whole dose curve; as a rule, active = well fitted curve in the direction sought with a large enough effect; inconclusive = small, poorly fitted or top-dose-only effect, or another doubt; inactive = no such curve, though single readings can be large; an effect the other way counts as inactive or inconclusive.

For experiment [1], the system named is Zika virus NS2B-NS3 protease (linked construct). The experiment is described as follows: Primary screen NINDS Rhodamine qHTS for Zika virus inhibitors (AID 1347160). Note: nearly all actives have a fitted effect of over 55% in size. Note: potency is the fitted concentration of half-maximal effect. The gist of the method: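 Aprotinin served as in-plate control. Conditions: 25 nM linked NS2B-NS3, pH 8.0 Tris buffer, titrated compounds, 15 min preincubation and 15 min reaction with 1.5 microM Rhod110 substrate at room temperature.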
For orientation: qHTS replaces the single test concentration by a dilution series.

The target of experiment [2] is Calcium and integrin-binding protein 1 (Homo sapiens) (UniProt Q99828). The experiment is described as follows: Primary qHTS for Identification of Calcium Integrin Binding Protein 1 (CIB1) Competitor (AID 1508620).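 Note: GST tagged CIB1 binding a fluorescein labelled alphaIIb integrin peptide tracer; top concentration of the series differs between compounds; % is set by controls: 0 for no effect and ±100 for the full control effect.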 The gist of the method: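 CIB1-GST (1 uM final) and compound incubated 15 min at room temperature before adding FITC-alphaIIb peptide tracer (100 nM final). Competition for binding read by fluorescence polarization (ex 480, em 540) after another 15 min at room temperature.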
Calcium and integrin-binding protein 1 (Homo sapiens), sequence (Q99828 whole entry, looked up): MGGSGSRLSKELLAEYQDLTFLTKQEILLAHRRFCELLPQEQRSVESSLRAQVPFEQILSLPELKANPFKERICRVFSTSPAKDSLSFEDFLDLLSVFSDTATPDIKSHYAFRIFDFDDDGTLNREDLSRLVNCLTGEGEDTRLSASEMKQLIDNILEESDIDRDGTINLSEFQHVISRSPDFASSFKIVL

The nature of experiment [3]: Primary qHTS for inhibitors of nuclear receptor binding SET domain protein 2 (NSD2) in an isogenic RCH-ACV NSD2 p.E1099K mutant (9B) (AID 1645876). Note: potency is the fitted concentration of half-maximal effect; nearly all actives have a fitted effect of over 70% in size.
Experiment [4] can be described thus: Primary qHTS for inhibitors of nuclear receptor binding SET domain protein 2 (NSD2) in an RCH-ACV wild type WT cells (2C) (AID 1645877). Note: potency is the fitted concentration of half-maximal effect; nearly all actives have a fitted effect of over 70% in size.
The target of experiment [5] is Glutathione peroxidase 1 (Homo sapiens) (UniProt P07203). Kind of experiment: Primary qHTS Assay for Inhibitors of Recombinant Selenoprotein Glutathione Peroxidase 1 (GPX1) (AID 1845191). Note: nearly all actives have a fitted effect of over 65% in size. Note: potency is the fitted concentration of half-maximal effect. The gist of the method:
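NADPH consumption tracked by fluorescence at 340/450 nm between t=0 and t=15 min, room temperature. Final mix: 10 nM GPX1, 100 nM glutathione reductase, 1 mM GSH, 0.5 mM NADPH, 0.5 mM cumene hydroperoxide, 0.01% BSA; 30 min compound–enzyme preincubation.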

The target of experiment [6] is Luciferin 4-monooxygenase (Photinus pyralis) (UniProt P08659). The experiment is described as follows: Primary firefly luciferase (FLuc) qHTS assay for identification of artifact compounds. (AID 1845220). Note: nearly all actives have a fitted effect of over 60% in size. Put shortly:
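FLuc 10 nM; luciferin 10 uM; ATP 10 uM; Tris-acetate pH 7.6, Mg-acetate 10 mM; 15 min RT preincubation; 5 min reaction; luminescence.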

The subject of experiment [7] is Nanoluciferase (engineered Oplophorus gracilirostris luciferase). The experiment is described as follows: Primary Nanoluciferase (NLuc) qHTS assay for identification of artifact compounds. (AID 1845222).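 Note: NLuc secreted into diluted conditioned medium of S16 cells; 0% = DMSO and -100% = no enzyme.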 The gist of the method: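 NLuc from S16 cell medium (1:55) plus test compounds, 15 min, room temperature. Luminescence after Nano-Glo (1:100) addition, 5 min.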
Experiment [8] in a line: Primary redox qHTS assay for identification of artifact compounds. (AID 1845223). Note: potency is the fitted concentration of half-maximal effect. Put shortly:
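Redox-cycling detection via DTT (250 uM final) oxidation coupled to Amplex Red (25 uM)/HRP (250 mU/mL) in HBSS. 15 min preincubation plus 30 min after DTT, room temperature. Ex/Em 525/598 nm; 4-parameter Hill fit against DMSO and 10 uM DA3003.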

Experiment [9] can be described thus: qHTS drug screen for cell cycle checkpoint inhibitors in PARPi-resistant BRCA-mutant ovarian cancer cell lines. (AID 1963452; calls by dose curve). The settings on record: PEO1/OlaR viability, CellTiter-Glo luminescence, 96 h, stronger effect = lower value. Put shortly:
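PEO1, PEO4 and PEO1/OlaR ovarian cancer cells, 600 per well, exposed 96 h at 37C to a dilution series. Viability read by CellTiter-Glo luminescence, normalized to DMSO and empty wells; activity summarized as Z-AUC.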

The next experiment has as its system HeLa. The experiment is described as follows: Primary qHTS to identify gynecologic anti-cancer compounds using libraries of approved drugs and bioactive compounds (AID 1345084). Note: nearly all actives have a fitted effect of over 55% in size. Note: potency is the fitted concentration of half-maximal effect. As to conditions: Gynecologic cancer cell panel viability, ATPlite luminescence, 48 h; series mostly up to 57.5 µM. The gist of the method: (§1)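 Cells, 1,000 per well, plated 16 h, then exposed 48 h at 37 C to compounds. Viability by ATPlite luminescence after 15 min at room temperature.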

For the next experiment, the system named is JEG-3. Described as above. As to conditions: Gynecologic cancer cell panel viability, ATPlite luminescence, 48 h; series mostly up to 57.5 µM. The gist of the method: as §1
(In general: In ATP-based viability assays light output follows the ATP content of the culture.)

Another experiment relates to HaCat. Kind of experiment: Cytotoxic Profiling of Annotated Libraries Using Quantitative High-Throughput Screening (AID 1296008). For max response: % is set by controls: 0 for no effect and ±100 for the full control effect. Note: nearly all actives have a fitted effect of over 60% in size. As to conditions: Five cell lines viability, CellTiter-Glo ATP luminescence, 48-72 h; max response: stronger effect = lower value. The gist of the method: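 Cytotoxicity was measured as CellTiter-Glo ATP luminescence, read after 10 min at room temperature. Compound treatment of the cells lasted 48 or 72 hr at 37 degrees Celsius in a qHTS format.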

In another experiment the test system is C33A. Kind of experiment: Primary qHTS to identify gynecologic anti-cancer compounds using libraries of approved drugs and bioactive compounds (AID 1345084). Note: nearly all actives have a fitted effect of over 55% in size. Note: potency is the fitted concentration of half-maximal effect. The settings on record: Gynecologic cancer cell panel viability, ATPlite luminescence, 48 h; series mostly up to 57.5 µM. Put shortly:
as §1

In the next experiment the test system is CASKI. The description is as above. The settings on record: Gynecologic cancer cell panel viability, ATPlite luminescence, 48 h; series mostly up to 57.5 µM. Put shortly:
as §1

For a further experiment, the system named is Es-2. The experiment is described as above. The settings on record: Gynecologic cancer cell panel viability, ATPlite luminescence, 48 h; series mostly up to 57.5 µM. Put shortly:
as §1

The test system of a further experiment is Hek293T. Described as above. The settings on record: Gynecologic cancer cell panel viability, ATPlite luminescence, 48 h, control line for the selectivity index; series mostly up to 57.5 µM. The gist of the method: as §1
The subject of another experiment is OV90. The experiment is described as above. The settings on record: Gynecologic cancer cell panel viability, ATPlite luminescence, 48 h; series mostly up to 57.5 µM. The gist of the method:
as §1

Another experiment deals with Tov-21-G. The experiment is described as above. The settings on record: Gynecologic cancer cell panel viability, ATPlite luminescence, 48 h; series mostly up to 57.5 µM. The gist of the method:
as §1

The next experiment deals with Tov112D. The description is as above. The settings on record: Gynecologic cancer cell panel viability, ATPlite luminescence, 48 h; series mostly up to 57.5 µM. Put shortly:
as §1

Experiment [10] addresses Phospholipid hydroperoxide glutathione peroxidase GPX4 (Homo sapiens) (UniProt P36969). Kind of experiment: Primary qHTS Assay for Inhibitors of Recombinant Selenoprotein Glutathione Peroxidase 4 (GPX4) (AID 1845192). Note: % is set by controls: 0 for no effect and ±100 for the full control effect; nearly all actives have a fitted effect of over 65% in size. The settings on record: outcome: dose series up to 50 µM unless noted. The gist of the method:
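NADPH consumption followed by fluorescence at 340/450 nm, t=0 and after 15 min at room temperature. Reaction started with cumene hydroperoxide (0.5 mM final) after 30 min compound–GPX4 preincubation; final 200 nM GPX4, 100 nM GR, 1 mM GSH, 0.5 mM NADPH.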

Glutathione peroxidase 1 (Homo sapiens), sequence (P07203 whole entry, looked up): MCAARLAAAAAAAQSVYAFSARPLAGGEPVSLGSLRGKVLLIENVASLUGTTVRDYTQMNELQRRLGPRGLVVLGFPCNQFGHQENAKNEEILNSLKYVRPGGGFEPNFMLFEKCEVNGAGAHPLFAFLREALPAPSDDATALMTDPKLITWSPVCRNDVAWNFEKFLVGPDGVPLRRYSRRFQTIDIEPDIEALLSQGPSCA
Phospholipid hydroperoxide glutathione peroxidase GPX4 (Homo sapiens), sequence (P36969 whole entry, looked up): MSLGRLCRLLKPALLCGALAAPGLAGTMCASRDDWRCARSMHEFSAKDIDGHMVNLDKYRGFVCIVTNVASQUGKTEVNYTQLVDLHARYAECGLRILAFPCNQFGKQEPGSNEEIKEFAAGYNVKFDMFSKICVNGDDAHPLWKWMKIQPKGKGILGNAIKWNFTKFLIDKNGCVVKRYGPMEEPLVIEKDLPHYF

As to `O=C(c1ccc(F)c(F)c1Nc1ccc(I)cc1F)N1CC(O)([C@@H]2CCCCN2)C1`, the Potency result (in experiment [1]; in experiment [5]; in experiment [6]; in experiment [7]; in experiment [8]; with HeLa) was “inactive” throughout. In the experiment with JEG-3, the Potency result is “inactive”. Also, the result in experiment [2] was inactive. For the same molecule, the Potency in experiment [3] was 14.8 µM (active); in experiment [4], 14.5 µM (active) and 14.8 µM (active). For the same molecule, the Z-AUC was -1.02 (inactive) in experiment [9], -0.911 in experiment [9] (measured here: PEO1 parental Z-AUC) and -1.32 in experiment [9] (measured here: PEO4 Z-AUC).

In the case of `CC(C)(C)c1ccc(CNC(=S)NCc2ccc(NS(C)(=O)=O)c(F)c2)cc1`, the Potency entry (in experiment [1]; in [6]; in [7]; with C33A; with CASKI; in the experiment with Es-2) was “inactive” each time. Moreover, the Potency result in the experiment with HeLa, in the experiment on Hek293T, in the experiment with OV90, in the experiment with Tov-21-G and with Tov112D was “inactive” in each case. Also, the result in experiment [2] was inactive. Also, the Potency in experiment [3] was 20.5 µM (active); in [4], 12.9 µM (active); in experiment [5], 14.3 µM (active). Moreover, the max response in the experiment on HaCat was -44.1% (inactive).

As to `CC(=O)N1c2ccc(-c3ccc(C(=O)O)cc3)cc2C(Nc2ccc(Cl)cc2)CC1C` (configuration not stated), the Potency in experiment [1] was 8.91 µM (active); in [3], 0.0325 µM (active); in experiment [4], 0.0205 µM (active); in the experiment with Tov-21-G, 2.24 µM (active). For the same molecule, the outcome in experiment [2] was inactive. Besides, the Potency result (in experiment [10]; in experiment [6]; in [7]; with C33A; in the experiment with Hek293T) was “inactive” each time.

Consider `CCOC(=O)c1cccc(CNc2ccc(N(C)C(=O)Nc3ccccc3)cc2)c1`, for which the Potency entry (in [1]; in experiment [5]; in [10]; in [6]; in the experiment on HeLa; in the experiment with JEG-3) was “inactive” in each case. In addition, the Potency result in the experiment on Tov-21-G and in the experiment on Tov112D was “inactive” throughout. In addition, the outcome in [2] was inactive. The Potency in experiment [3] was 14.5 µM (active); in experiment [4], 14.5 µM (active); in [8], 23.8 µM (active). In addition, in the experiment with HaCat, the max response was -23.2% (inactive).

As for `CC1CCN(C(c2ccc(F)cc2)c2ccc(C(C)C(=O)O)cc2-c2ccc(C(F)(F)F)cc2)CC1` (configuration not stated), the Potency is 3.16 µM (active) in experiment [1], 14.5 µM (active) in [3] and 11.5 µM (active) in experiment [4]. Further, the result in experiment [2] was inactive. Moreover, the Potency entry (in experiment [5]; in experiment [10]; in [6]; in [7]; in experiment [8]; in the experiment on C33A) was “inactive” in each case. Moreover, the Potency result in the experiment with CASKI, in the experiment on Es-2, in the experiment on JEG-3, in the experiment on OV90, in the experiment with Tov-21-G and in the experiment with Tov112D was “inactive” throughout. For the same molecule, in the experiment on HaCat, the max response is 1.13% (inactive).

As for `CCC[C@@H](NC(=O)N1C(=O)C(CC)(CC)[C@@H]1Oc1ccc(C(=O)N2CCN(C)CC2)cc1)c1ccc2c(c1)OCO2`, the Potency entry (in [1]; in [5]; in [6]; in [8]; with C33A; in the experiment with CASKI) was “inactive” in each case. Besides, the Potency entry in the experiment on Es-2, with HeLa, with Hek293T, with JEG-3, in the experiment on OV90 and with Tov-21-G was “inactive” each time. Also, the Potency result in the experiment on Tov112D was “inactive”. For the same molecule, the result (in experiment [2]; with HaCat) was inactive.

With `COc1cccc(CNC(=O)Nc2nc(-c3ccncc3)cs2)c1`, the Potency result in experiment [1], in experiment [5], in [10], in experiment [6], in experiment [7] and in experiment [8] was “inactive” throughout. Moreover, the Potency entry in the experiment with C33A, in the experiment on CASKI, in the experiment with Es-2, in the experiment on Hek293T, in the experiment on JEG-3 and in the experiment with OV90 was “inactive” each time. The Potency result in the experiment with Tov-21-G and with Tov112D was “inactive” in each case. Moreover, the outcome in [2] was inactive. The Potency in [3] was 7.28 µM (active); in experiment [4], 1.63 µM (active). For the same molecule, in the experiment on HaCat, the max response is -7.04% (inactive).
